Results as given in PubChem BioAssay.

experiment: small molecules captured by biotinylated probe aFGF10 – biochemical, small-molecule microarray, fluorescence 635/667, stem cell growth factor project, primary screen (AID 1071); settings: higher = more signal;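 also: score merges 667 nm spot intensity and signal to noise from triplicate slides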

| SMILES | composite z-score |
| --- | --- |
| O=c1cccc(CCc2ccccc2)o1 | 0.0466 |
| COc1ccc([Si](C)(C)[C@H]2[C@H](CCn3cc(CCO)nn3)O[C@@]3(C(=O)N(Cc4ccc(N5CCOC5=O)cc4)c4ccccc43)[C@@H]2C)cc1 | 0.44 |
| C=CC[C@@H](OC(=O)Nc1ccc(OC)cc1)c1ccc(O)c2ccccc12 | 0.224 |
| CC(c1ccccc1)C(O)C1C=CC2C(=O)NC(=O)C2N1Nc1ccccn1 (configuration not stated) | 0.306 |
| CC(C)CNC(=O)[C@@H]1c2ccccc2C(=O)N(Cc2cc(C(F)(F)F)cc(C(F)(F)F)c2)[C@H]1c1ccc(CO)cc1 | -0.365 |
| C[C@]1(C(=O)NCc2ccccc2)c2ccccc2C(=O)N(Cc2cc(F)cc(C(F)(F)F)c2)[C@H]1c1ccc(CO)cc1 | -0.0459 |
| O=C1O[C@H](c2ccccc2)[C@H](c2ccccc2)N2[C@H]1[C@@H](C(=O)Nc1nc3ccccc3s1)[C@]1(C(=O)Nc3ccccc31)[C@H]2c1ccc(O)cc1 | 0.405 |
| CN(C)CCCNC(=O)[C@@]1(Cc2ccccc2I)c2ccccc2C(=O)N(Cc2ccccc2C(F)(F)F)[C@H]1c1ccc(CO)cc1 | -0.935 |
| CCCCCN1CC=CC23O[C@@H]4C=CCOC(=O)[C@@H]4[C@H]2C(=O)N(CCCO)[C@@H]3C1=O (some centres not stated) | -0.549 |
| C=C(CCCC)/C(=C/C[C@H](OC(C)=O)c1ccc(CO)o1)c1cnc2ccccc2c1 | 1.14 |
| CC(C)NC(=O)[C@@]1(Cc2ccccc2I)c2ccccc2C(=O)N(Cc2ccccc2)[C@H]1c1ccc(CO)cc1 | 0.554 |
| O=C1C2C=CC(C(O)c3ccc(B(O)O)cc3)N(Nc3ccccc3)C2C(=O)N1c1ccccc1 (configuration not stated) | -0.132 |
